Measurements reported in the supplement of paper PMC6555819.

Tested on: VDR:RXRa (NR concentration 270 nM, RXRa partner concentration 90 nM)
Assay: PBM binding z-score (relative to random genomic background probes); higher = stronger binding; sequences stand for … in GC…GCGATTGACAGCGTAGAATGAAGG
Description: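 Protein-binding microarray (Agilent 4x180K custom design, double-stranded 60-nt probes: 5' GC cap, 34-nt variable region, 24-nt constant primer region; full probe sequence given). Purified or IVT nuclear receptor:RXRα heterodimers (3:1 NR:RXRα, mostly 270:90 nM) or homodimers were incubated for 1 h in PBS with 2% milk and no ligand, then detected with Alexa488 antibodies. Fluorescence from o1-orientation probes (~5 replicates averaged) was converted to z-scores against 500 random hg19 background probes. Variable regions are seed direct-repeat (DR0–DR5) sites, all their single-nucleotide variants and half-site ablations.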

**Q.** For CCTTACGGGTCCCTGACAGGTTATAGCATTTGGA, which PBM binding z-score is on record?
**A.** -0.165

**Q.** Which PBM binding z-score does the source give for CCGAGTAGTTTACGAGGGGGCATTCAGTGCGAAT here?
**A.** 4.03

**Q.** Which PBM binding z-score does the source give for CCGAGTAGGTTACGAGGGGGCATTCACTGCGAAT here?
**A.** 4.98

**Q.** For AGTCAAAGTTCATCTGGGTAACGTAAGATATGCT, which PBM binding z-score is on record?
**A.** 4.96

**Q.** For CTATGTAGGTTAAGGGGGTCATCCAGTTTGAAAG, which PBM binding z-score is on record?
**A.** 7.32

**Q.** With ACAGACAGGTGAGTGAAGGTCACTCAGCTGGACG as the sequence, how does the PBM binding z-score read?
**A.** 2.73

**Q.** How did the PBM binding z-score turn out when ATCGAAATGTCGTGAGGTGAGTATACAGAAAGGC was run?
**A.** -0.0568

**Q.** For ATATGTAGGTTAGCTGGAGTCATTCAGACTAGGC, which PBM binding z-score is on record?
**A.** 0.533

**Q.** TCGAGTAGGTTACGGGGGCGTTCAGGGATGAAGA was tested. Which PBM binding z-score did it give?
**A.** 3.7

**Q.** With CCGAGTAGGTTACGAGGGGGCATTCATTGCGAAT as the sequence, how does the PBM binding z-score read?
**A.** 4.7

**Q.** CGAACTAGGTCAAAGGACAGTGGAAGGCGACGTA was tested. Which PBM binding z-score did it give?
**A.** 1.21

**Q.** ATCGAAAGGTCGAAGGTGAGTACACCCACCCGAA was tested. Which PBM binding z-score did it give?
**A.** 3.97

**Q.** For ACTAATTGGTCAGCTGAGGTCACACACAATTCGG, which PBM binding z-score is on record?
**A.** 4.77

**Q.** For CTATGCAGGTTAAGGGGGTCATTCAGTTTGAAAG, which PBM binding z-score is on record?
**A.** 7.5

**Q.** For CCTACTGGGCCAACAAGGTCATTGATGCCGATAA, which PBM binding z-score is on record?
**A.** 5.56

**Q.** How did the PBM binding z-score turn out when CGTCCAAGGTCAAGGTGAGTGAAAGAGACTCGAA was run?
**A.** 4.01

**Q.** For AGTCAAAGTTCAGGACGAGGTAATGTAAAGCACG, which PBM binding z-score is on record?
**A.** 3.07

**Q.** For TATACTGGGTCAAAGGCCAGAGTACGAATGTCGA, which PBM binding z-score is on record?
**A.** 2.38

**Q.** With TAGCCTAGGTCATTGTGCCAGTATAGTACGCATC as the sequence, how does the PBM binding z-score read?
**A.** 2.33

**Q.** How did the PBM binding z-score turn out when CGTCCAAGGTCAATGCTAGGCCAGTGAAAGCATT was run?
**A.** 3.78

**Q.** For CCTACGGGGCCAAGGTCATTGATCAGTCAAAGCA, which PBM binding z-score is on record?
**A.** 3.52

**Q.** With TCAGATAGGTAAAGGTGAAAGTCGAACGATATGA as the sequence, how does the PBM binding z-score read?
**A.** 0.979

**Q.** With CCTACTGGGCCATACAGAGGTCATTGATCATATG as the sequence, how does the PBM binding z-score read?
**A.** 4.09

**Q.** With CTATGTAGGTTAAGGGGGTCATTCAATTTGAAAG as the sequence, how does the PBM binding z-score read?
**A.** 7.18

**Q.** How did the PBM binding z-score turn out when CTCGAAAGGGCGTGCTCAGGTGAGTATACCAAAC was run?
**A.** -0.0475

**Q.** With CCTACTGGGCCACGAAAGGTGATTGATTCAGTGA as the sequence, how does the PBM binding z-score read?
**A.** -0.281

**Q.** How did the PBM binding z-score turn out when CGAACTATGTCAAAGGACAGTGAAAGGCGACGTA was run?
**A.** -0.0394

**Q.** How did the PBM binding z-score turn out when CAGACTAGGTCAAAGGTCAAAGTCGAGCCAACCA was run?
**A.** 6.58

**Q.** With CGAACTAGGTCACCAGGACAGTGTAGAGGTTGGA as the sequence, how does the PBM binding z-score read?
**A.** 2.17

**Q.** CTCGAAAGGTGGTGCTCAGGTGAGTATACCAAAC was tested. Which PBM binding z-score did it give?
**A.** -0.508

**Q.** Which PBM binding z-score does the source give for CGAACTAGGTCACCAGGACAGTGGAGAGGTTGGA here?
**A.** 1.99

**Q.** With CGAAATAGGTCACCAGGACAGTGAAGAGGTTGGA as the sequence, how does the PBM binding z-score read?
**A.** 2.91

**Q.** Which PBM binding z-score does the source give for CGAACTAGGTCAAAGGACAATGAAAGGCGACGTA here?
**A.** 1.73

**Q.** Which PBM binding z-score does the source give for CCTACTGGGGCACGAAAGGTCATTGATTCAGTGA here?
**A.** 4.61

**Q.** GCTGCTAGGTCAACTGAAGGTCAGCTAAAGCTCG was tested. Which PBM binding z-score did it give?
**A.** 4.15

**Q.** How did the PBM binding z-score turn out when CAACCTAGGTCACGAAAGGTCAAAGTCGAATGAC was run?
**A.** 7.15

**Q.** For CCTTACGGGTCACTTACAGGTTATAGCATTTGGA, which PBM binding z-score is on record?
**A.** 3.6

**Q.** With CGAACTAGGTCACCAGGACAATGAAGAGGTTGGA as the sequence, how does the PBM binding z-score read?
**A.** 2.21

**Q.** TTACCAAGGTGAAAGGTCGTTGAGGCACGCCTTG was tested. Which PBM binding z-score did it give?
**A.** 3.55

**Q.** With AATACAGGGTCCTCGTAGGCCAGAGTACGCACAG as the sequence, how does the PBM binding z-score read?
**A.** -0.154
